Assay results published in PubChem BioAssay (NCATS).
Records with an inconclusive call do not appear. A call without a number means that no potency is given here. A number with no mark means an inactive call. Activity calls are given as the source filed them. The call rests on the fitted dose curve; in most records, active means well fitted curve in the direction sought with a large enough effect; inconclusive means small, poorly fitted or top-dose-only effect, or another doubt; inactive means no such curve, though single readings can be large; an effect the other way counts as inactive or inconclusive.

Tests used:
[1] = Primary qHTS for inhibitors of nuclear receptor binding SET domain protein 2 (NSD2) in an isogenic RCH-ACV NSD2 p.E1099K mutant (9B) (AID 1645876)
[2] = Primary qHTS for inhibitors of nuclear receptor binding SET domain protein 2 (NSD2) in an RCH-ACV wild type WT cells (2C) (AID 1645877)
Further: nearly all actives have a fitted effect of over 70% in size.
Potency means the concentration at half of the fitted maximal effect.

**Q.** What does the source list for `CC(C)(C)C(=O)CN1C(=O)[C@H](NC(=O)Nc2cccc(C(=O)O)c2)CN(C2CCCCC2)c2ccccc21`?
**A.** Potency [1]: inactive; Potency [2]: inactive

**Q.** Which results are given for `CCCCC1CCN(CCCC(=O)c2ccccc2C)CC1`?
**A.** Potency [1]: 20.5 µM (active); Potency [2]: 16.3 µM (active)

**Q.** Which Potency [1] does the source give for `CC1CCC2(C(=O)O)CCC3(C)C(=CCC4C5(C)CCC(OC(=O)/C=C/c6ccccc6)C(C)(C)C5CCC43C)C2C1C` (stereo unspecified) here?
**A.** inactive

**Q.** And the Potency [2]?
**A.** inactive

**Q.** For `C[C@@H]1O[C@@H](O[C@H]2[C@H](OC(=O)[C@]34CCC(C)(C)C[C@H]3C3=CCC5[C@@]6(C)CC[C@H](O[C@@H]7O[C@H](C(=O)O)[C@@H](O)[C@H](O)[C@H]7O[C@@H]7O[C@H](CO)[C@H](O)[C@H](O)[C@H]7O)[C@@](C)(C=O)C6CC[C@@]5(C)[C@]3(C)C[C@H]4O)O[C@H](C)[C@H](O[C@@H]3O[C@H](C)[C@H](O)[C@H](O)[C@H]3O)[C@@H]2O)[C@H](O)[C@H](O)[C@H]1O[C@@H]1OC[C@@H](O)[C@H](O[C@@H]2O[C@H](CO)[C@@H](O)[C@H](O)[C@H]2O)[C@H]1O` (stereo partly specified), which activity change, negative = viability loss [1] is on record?
**A.** -94% [at 4.96 µM]

**Q.** What about the activity change, negative = cell killing [2] of the same molecule?
**A.** -94% [at 4.96 µM]

**Q.** Which Potency [1] does the source give for `COc1cc(/C=C/CO)cc(OC)c1O[C@@H]1O[C@H](CO[C@@H]2O[C@H](CO)[C@@H](O)[C@H](O)[C@H]2O)[C@@H](O)[C@H](O)[C@H]1O` here?
**A.** inactive

**Q.** What about the Potency [2] of the same molecule?
**A.** inactive

**Q.** For `COc1cc(C2c3cc4c(c(O)c3CC(CO)C2C(=O)O)OCO4)cc(OC)c1O` (stereo unspecified), which Potency [1] is on record?
**A.** 2.52 µM (active)

**Q.** What about the Potency [2] of the same molecule?
**A.** 2 µM (active)

**Q.** For `CC(=O)O[C@@H]1[C@@H](CO)O[C@@](CO)(O[C@H]2O[C@H](COC(=O)/C=C/c3ccccc3)[C@@H](O)[C@H](O)[C@H]2O)[C@H]1O`, which Potency [1] is on record?
**A.** inactive

**Q.** What about the Potency [2] of the same molecule?
**A.** inactive

**Q.** With `COC(=O)C(C)C1CCC2(C)C(=O)C=CC(C)(O)C2C1O` (stereo unspecified) as the molecule, how does the Potency [1] read?
**A.** inactive

**Q.** What about the Potency [2] of the same molecule?
**A.** inactive

**Q.** With `C[C@@H]1O[C@@H](O[C@@H]2CO[C@@H](O[C@H]3CC[C@@]4(C)C(CC[C@]5(C)C4CC=C4[C@@H]6CC(C)(C)CC[C@]6(C(=O)O[C@@H]6O[C@H](CO)[C@@H](O)[C@H](O)[C@H]6O)CC[C@]45C)[C@]3(C)CO)[C@H](O)[C@H]2O[C@@H]2O[C@H](CO)[C@@H](O)[C@H](O)[C@H]2O)[C@H](O)[C@H](O)[C@H]1O` (stereo partly specified) as the molecule, how does the activity change, negative = viability loss [1] read?
**A.** -16% [at 9.23 µM]

**Q.** What about the activity change, negative = cell killing [2] of the same molecule?
**A.** -18.1% [at 9.23 µM]

**Q.** For `COc1c2c(cc3c1-c1c(cc4c(c1OC)OCO4)CC(C)C(C)C3)OCO2` (stereo unspecified), which Potency [1] is on record?
**A.** inactive

**Q.** And the Potency [2]?
**A.** inactive

**Q.** What does the source list for `CC1(C)CCC[C@@]2(C)C1[C@H](OC(=O)/C=C/C=C/C(=O)O)C=C1COC(=O)[C@@]12O` (stereo partly specified)?
**A.** Potency [1]: inactive; Potency [2]: inactive

**Q.** What does the source list for `C=C1CCC2C(C)(C(=O)OC)CCCC2(C)C1CCC(C)CC(=O)O` (stereo unspecified)?
**A.** Potency [1]: inactive; Potency [2]: inactive

**Q.** Which results are given for `NC1CCCCN(c2c(F)cc3c(=O)c(C(=O)O)cn(C4CC4)c3c2Cl)C1` (stereo unspecified)?
**A.** Potency [1]: inactive; Potency [2]: inactive

**Q.** Which results are given for `C=CCC1=C[C@]2(OC)[C@H](C)[C@@H](c3ccc(O)c(OC)c3)O[C@]2(OC)CC1=O`?
**A.** Potency [1]: inactive; Potency [2]: inactive

**Q.** Which results are given for `CC12CCC3c4ccc(OC5OC(C(=O)O)C(O)C(O)C5O)cc4CCC3C1CCC2O` (stereo unspecified)?
**A.** Potency [1]: inactive; Potency [2]: inactive

**Q.** For `C=CC1(C)C=C2C(=O)OC(=O)C3=C(CCCC3(C)C)C2(O)CC1` (stereo unspecified), which Potency [1] is on record?
**A.** inactive

**Q.** What about the Potency [2] of the same molecule?
**A.** inactive

**Q.** For `C=CC(C)(C)c1[nH]c2cc3c(cc2c1CC1NC(=O)C2CCCN2C1=O)C=CC(C)(C)O3` (stereo unspecified), which Potency [1] is on record?
**A.** inactive

**Q.** What about the Potency [2] of the same molecule?
**A.** inactive

**Q.** With `CC1(C)C2CC(OC3OC(COC4OCC(O)(CO)C4O)C(O)C(O)C3O)C1(C)CC2O` (stereo unspecified) as the molecule, how does the Potency [1] read?
**A.** inactive

**Q.** What about the Potency [2] of the same molecule?
**A.** inactive

**Q.** With `COc1ccc(C(O)C(C)OC2OC(CO)C(O)C(O)C2O)cc1` (stereo unspecified) as the molecule, how does the Potency [1] read?
**A.** inactive

**Q.** And the Potency [2]?
**A.** inactive

**Q.** With `C[C@@H]1N[C@H]2N(C1=O)c1ccccc1[C@@]2(O)C[C@@H]1C(=O)N[C@@H](C)c2nc3ccccc3c(=O)n21` as the molecule, how does the Potency [1] read?
**A.** inactive

**Q.** What about the Potency [2] of the same molecule?
**A.** inactive

**Q.** With `C=C1C[C@]23C[C@H]1CC[C@H]2C1=C[C@H]2OC(=O)[C@@](C)([C@H]1[C@@H]3C(=O)O)[C@H]2O` as the molecule, how does the Potency [1] read?
**A.** inactive

**Q.** And the Potency [2]?
**A.** inactive

**Q.** For `COc1cc2occc2c(O[C@@H]2O[C@H](CO)[C@@H](O)[C@H](O)[C@H]2O)c1CCC(=O)O`, which Potency [1] is on record?
**A.** inactive

**Q.** What about the Potency [2] of the same molecule?
**A.** inactive

**Q.** Which activity change, negative = viability loss [1] does the source give for `C[C@@H]1O[C@@H](O[C@H]2[C@@H](OC(=O)[C@]34CCC(C)(C)CC3C3=CCC5[C@@]6(C)C[C@H](O)[C@H](O[C@@H]7O[C@H](C(=O)O)[C@@H](O)[C@H](O)[C@H]7O)[C@@](C)(C(=O)O)C6CC[C@@]5(C)[C@]3(C)CC4)OC[C@H](O)[C@@H]2O)[C@H](O)[C@H](O)[C@H]1O[C@@H]1OC[C@@H](O)[C@H](O)[C@H]1O` (stereo partly specified) here?
**A.** -12% [at 9.23 µM]

**Q.** What about the activity change, negative = cell killing [2] of the same molecule?
**A.** -16.7% [at 9.23 µM]
